The values below come from PubChem BioAssay.

Test [1] in a line: inhibitors of TNFa-induced NFkB p65 translocation, primary screen, imaging, HUVEC, MLSMR starter and 10KST1 sets (AID 438;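 active = inhibition above 20% together with a positive visual image hit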;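 also: compound added about 3h40 before a 20 min TNFalpha stimulation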;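 as to inhibition: signal is the nuclear over cytoplasmic p65 intensity ratio per well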). The conditions noted are these: HUVEC TNFa-induced p65 nuclear translocation; cell count: measured here: nuclei count (cytotoxicity indicator), at 2.08 µM; inhibition: at 2 µM, stronger effect = higher value, 0% TNFa-plus-vehicle, 100% no-TNFa wells.
Test [2] can be described thus: reduction of polyQ htt aggregates in cells – imaging, exon1htt(103Q)mCFP cells, high-content imaging, primary screen (AID 483;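 active = visual image review flags a hit and inhibition of aggregation exceeds 20%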;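 also: compound exposure lasted 3 days before fixation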;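 as to nuclei count: percent of the per-plate median nuclei count of sample wells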). The conditions noted are these: exon1htt(103Q)mCFP cell line, aggregate imaging, at 2 µM; inhibition of aggregation: stronger effect = higher value; nuclei count: measured here: cell count, toxicity.
A short description of test [3]: endothelial E-selectin expression blockers – imaging, HUVEC, immunofluorescence, MLSMR starter and 10KST1 sets, primary screen (AID 487;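 active = visually confirmed hit in the image check and inhibition above 20%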;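 as to inhibition: signal is fraction of cell area covered by stained E-selectin grains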;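 as to nuclei count: 100% = median nuclei count of all wells on the same plate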). The conditions noted are these: HUVEC TNFalpha-induced E-selectin immunofluorescence imaging, at 2 µM; inhibition: stronger effect = higher value; nuclei count: measured here: cell number, toxicity.
Test [4] has as its target Voltage-gated potassium channel subunit beta-2 (Rattus norvegicus) (UniProt P62483). Kind of test: inhibitors of rat Kvbeta2 reductase activity – biochemical, NADPH fluorescence, primary screen (AID 622;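 active = fluorescence slope higher than the sample average by over 3 SD, cut at about -0.22 in these data, passing the limit was not always enough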;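 also: slope of raw intensity against log time taken from 70 to 1610 s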). The conditions noted are these: recombinant KvBeta, 4-cyanobenzaldehyde reduction, at 10 µM, stronger effect = higher value.
The target is the same in test [5]. Briefly: enhancers of rat Kvbeta2 NADPH turnover – biochemical, NADPH fluorescence, primary screen (AID 623;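 active = NADPH fluorescence slope more negative than the mean of all samples by about 3 SD, 99.7% confidence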;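 also: fluorescence intensity change per second fitted from 20 to 320 s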). To be noted: Recombinant KvBeta, NADPH fluorescence decrease slope, 10 min; at 10 µM; stronger effect = lower value.
Test [6] deals with Alpha-2C adrenergic receptor (Homo sapiens) (UniProt P18825). Kind of test: compounds altering alpha2C-coupled GIRK flux – cell-based, HEK293 alpha2C/GIRK1/2, thallium flux, primary screen (AID 624).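 Also: slope of fluorescence ratio to pre-addition baseline per second over 15 to 24 s.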 To be noted: thallium flux BTC fluorescence, at 10 µM, actives lie on both sides.
Test [7] is described as follows: blockers of RIG-like receptor reporter activation – cell-based, Sendai virus stimulus, luciferase, 10K MLSCN set, TLR/RLR signaling modifier project, primary screen (AID 602276;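 active = inhibition at or above 50% at 10 µM; inactive = inhibition below 50%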;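 also: firefly luciferase from ISG56 promoter only with Renilla not read in this screen; 0% = Sendai virus plus DMSO and 100% = medium plus DMSO without virus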). The conditions noted are these: HEK293 RL24 IRF3 luciferase reporter, at 10 µM, stronger effect = higher value.
Test [8] is described as follows: TLR3 IRF3 reporter activation blockers – cell-based, poly I:C stimulus, luciferase, 10K MLSCN set, primary screen (AID 602277;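 active = inhibition of the reporter signal at or above 50%; inactive = inhibition below 50%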). To be noted: HEK293-TLR3 RL24 IRF3 luciferase reporter, at 10 µM, stronger effect = higher value.

The source made the active and inactive calls.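 The calls were made as follows, unless noted: active = fluorescence slope after compound addition differing from the mean of all screened samples at 99.7% confidence, in either direction; inactive = the rest.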

Sequence of Alpha-2C adrenergic receptor (Homo sapiens) (P18825 whole entry, looked up): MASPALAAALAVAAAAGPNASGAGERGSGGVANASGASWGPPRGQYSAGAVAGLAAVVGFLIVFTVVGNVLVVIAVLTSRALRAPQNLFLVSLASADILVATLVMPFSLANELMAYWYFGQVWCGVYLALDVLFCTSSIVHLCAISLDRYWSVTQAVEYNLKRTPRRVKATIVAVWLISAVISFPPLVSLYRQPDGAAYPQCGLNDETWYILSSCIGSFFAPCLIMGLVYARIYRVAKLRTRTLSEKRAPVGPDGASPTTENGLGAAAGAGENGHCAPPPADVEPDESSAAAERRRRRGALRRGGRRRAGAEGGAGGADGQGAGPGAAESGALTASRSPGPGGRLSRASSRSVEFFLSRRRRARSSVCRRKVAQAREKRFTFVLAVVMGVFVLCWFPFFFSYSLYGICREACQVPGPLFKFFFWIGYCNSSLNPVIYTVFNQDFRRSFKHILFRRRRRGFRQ
Sequence of Voltage-gated potassium channel subunit beta-2 (Rattus norvegicus) (P62483 whole entry, looked up): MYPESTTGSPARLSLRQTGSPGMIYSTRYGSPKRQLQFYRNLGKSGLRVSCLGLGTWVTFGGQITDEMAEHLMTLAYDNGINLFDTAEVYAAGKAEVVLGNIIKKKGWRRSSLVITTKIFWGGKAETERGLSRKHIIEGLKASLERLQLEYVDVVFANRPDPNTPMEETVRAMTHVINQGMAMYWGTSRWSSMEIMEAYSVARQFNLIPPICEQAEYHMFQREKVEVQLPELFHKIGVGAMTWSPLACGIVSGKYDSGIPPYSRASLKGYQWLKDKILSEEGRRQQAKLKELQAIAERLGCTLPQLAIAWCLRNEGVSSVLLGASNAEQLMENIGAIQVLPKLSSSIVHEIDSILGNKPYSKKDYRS

Regarding `COC(=O)[C@H](C)NC(=O)Nc1cc(OC)ccc1OC`, the cell count in test [1] amounted to 572. The inhibition in test [1] is -15.2% (inactive); in test [3], -11% (inactive); in test [7], -3.29% (inactive); in test [8] it was -52% (inactive). Besides, in test [2], the inhibition of aggregation was -17.4% (inactive). Further, the nuclei count is 114% in test [2] and 103% in test [3]. In addition, the fluorescence slope in test [4] is -0.586 (inactive). For the same molecule, the NADPH fluorescence slope in test [5] was 1.8e-05 (inactive). In test [6], the slope was 0.00542 (inactive).

Regarding `CCC(=O)OCCn1c(=O)c2cc3c(=O)n(CCOC(=O)CC)c(=O)c3cc2c1=O`, the cell count in test [1] turned out to be 446. The inhibition in test [1] was 0% (inactive); in test [3], -44.7% (inactive); in test [7] it was -12.3% (inactive); in test [8] it was 6.39% (inactive). Besides, in test [2], the inhibition of aggregation was -19% (inactive). Besides, the figures for the nuclei count in test [2] and in test [3] were 94.4% and 125%, respectively. For the same molecule, in test [4], the fluorescence slope is -0.483 (inactive). The NADPH fluorescence slope in test [5] is 2.7e-05 (inactive). For the same molecule, the slope in test [6] is 0.00378 (inactive).

Turning to `Cc1cc(NC(=O)COc2cccc(Oc3ccccc3)c2)no1`, in test [1], the cell count stood at 327. Besides, the inhibition is -0.9% (inactive) in test [1], -61% (inactive) in test [3], 10.8% (inactive) in test [7] and 30.5% (inactive) in test [8]. Moreover, the inhibition of aggregation in test [2] was -11.4% (inactive). Besides, the values for the nuclei count in test [2] and in test [3] were 80.8% and 106%, respectively. In test [4], the fluorescence slope was -0.375 (inactive). Besides, the NADPH fluorescence slope in test [5] is -7.6e-05 (inactive). In addition, in test [6], the slope was 0.0048 (inactive).

As for `CC1=C(n2nnc3ccccc32)C(c2ccccc2)C(C#N)=C(N)O1` (centres undefined), the cell count in test [1] came out at 424. Moreover, the inhibition is 1.5% (inactive) in test [1], 27.5% (inactive) in test [3], 17.5% (inactive) in test [7] and 32% (inactive) in test [8]. Moreover, in test [2], the inhibition of aggregation was 13.7% (inactive). For the same molecule, the nuclei count turned out to be 90.7% in test [2] and 113% in test [3]. Moreover, the fluorescence slope in test [4] was -0.364 (inactive). For the same molecule, the NADPH fluorescence slope in test [5] was -0.00012 (inactive). Also, the slope in test [6] is 0.00512 (inactive).

Consider `CCN1CCN(S(=O)(=O)Cc2ccccc2)CC1`, for which the cell count in test [1] came to 426. For the same molecule, the inhibition was -2.4% (inactive) in test [1], -78.4% (inactive) in test [3], -13.3% (inactive) in test [7] and -9.78% (inactive) in test [8]. Also, the inhibition of aggregation in test [2] is 23.9% (inactive). For the same molecule, the nuclei count came to 32.2% in test [2] and 106% in test [3]. Besides, the fluorescence slope in test [4] was -0.607 (inactive). The NADPH fluorescence slope in test [5] was -2.9e-05 (inactive). For the same molecule, in test [6], the slope is 0.00543 (inactive).

Take `CN(C)c1ccc(/C=C/c2ccncc2)cc1`: the cell count in test [1] turned out to be 311. The inhibition is -5.5% (inactive) in test [1], -76.4% (inactive) in test [3], -62.5% (inactive) in test [7] and -181% (inactive) in test [8]. Further, in test [2], the inhibition of aggregation is 22.3% (inactive). Besides, the values for the nuclei count in test [2] and in test [3] were 83.5% and 87.8%, respectively. Besides, in test [4], the fluorescence slope was -0.382 (inactive). Moreover, the NADPH fluorescence slope in test [5] is 1.7e-05 (inactive). For the same molecule, the slope in test [6] was 0.00338 (inactive).

Turning to `Cc1ccc2[nH]cc(C(=O)CN3CCC4(CC3)OCCO4)c2c1`, in test [1], the cell count is 355. For the same molecule, the inhibition in test [1] was 2% (inactive); in test [3], -18.9% (inactive); in test [7], 4.24% (inactive); in test [8], 7.68% (inactive). Also, the inhibition of aggregation in test [2] is 14.9% (inactive). The nuclei count in test [2] turned out to be 88%; in test [3] it was 122%. For the same molecule, the fluorescence slope in test [4] was -0.619 (inactive). Further, the NADPH fluorescence slope in test [5] is -9.1e-06 (inactive). In test [6], the slope was 0.00468 (inactive).

As to `COc1cccc(C(=O)OCn2nnc3ccccc3c2=O)c1OC`, the cell count in test [1] is 750. Also, the inhibition in test [1] was -25% (inactive); in test [3] it was -17.8% (inactive); in test [7], 11.8% (inactive); in test [8], 28.8% (inactive). Besides, in test [2], the inhibition of aggregation is 21% (inactive). Besides, the values for the nuclei count in test [2] and in test [3] were 99.5% and 103%, respectively. In addition, the fluorescence slope in test [4] was -0.441 (inactive). The NADPH fluorescence slope in test [5] was -2.9e-05 (inactive). The slope in test [6] is 0.00547 (inactive).

Turning to `Cc1ccc(C2=Nc3ccccc3NC(C)(c3ccc(C)o3)C2)o1` (centres undefined), in test [1], the cell count was 696. Further, the inhibition in test [1] was 1.6% (inactive); in test [3], -39.9% (inactive); in test [7], -47.1% (inactive); in test [8], -67.9% (inactive). Also, the inhibition of aggregation in test [2] was -18.4% (inactive). The nuclei count in test [2] and in test [3] was 100% each time. Further, the fluorescence slope in test [4] was -0.54 (inactive). Besides, the NADPH fluorescence slope in test [5] was 1.2e-05 (inactive). Also, the slope in test [6] was 0.00401 (inactive).

Turning to `COc1ccc(N(CC(=O)Nc2ccc3c(c2)OCO3)S(=O)(=O)c2c(C)nn(C)c2C)cc1`, the cell count in test [1] turned out to be 538. Moreover, the inhibition is 11.9% (inactive) in test [1], -46% (inactive) in test [3], 10.2% (inactive) in test [7] and 17.3% (inactive) in test [8]. For the same molecule, the inhibition of aggregation in test [2] is 17.9% (inactive). In addition, the nuclei count in test [2] was determined as 51%; in test [3], 105%. In addition, in test [4], the fluorescence slope was -0.57 (inactive). Besides, the NADPH fluorescence slope in test [5] is -4.5e-06 (inactive). In addition, the slope in test [6] is 0.00577 (inactive).

With `COc1cccc(N2CCN(CC(=O)Nc3nnc(-c4ccccc4)s3)CC2)c1`, the cell count in test [1] is 417. The inhibition is 0.2% (inactive) in test [1], -120% (inactive) in test [3], 16% (inactive) in test [7] and 22% (inactive) in test [8]. In test [2], the inhibition of aggregation was 2.3% (inactive). Besides, the nuclei count was 105% in test [2] and 118% in test [3]. Besides, the fluorescence slope in test [4] was -0.472 (inactive). In test [5], the NADPH fluorescence slope is 8.2e-07 (inactive). In addition, the slope in test [6] was 0.00594 (inactive).

With `Cc1cc(C)n2cc(CSc3nnnn3C)nc2n1`, the cell count in test [1] turned out to be 532. The inhibition in test [1] was -36.9% (inactive); in test [3], 36.6% (inactive); in test [7], 15.1% (inactive); in test [8], 19.7% (inactive). Further, in test [2], the inhibition of aggregation was 9.5% (inactive). The nuclei count in test [2] was 106%; in test [3], 65.8%. Further, in test [4], the fluorescence slope is -0.256 (inactive). In test [5], the NADPH fluorescence slope is -4.3e-06 (inactive). In addition, the slope in test [6] was 0.00505 (inactive).

For `Cc1noc(C)c1CSc1nc2ccccc2s1`, the cell count in test [1] came to 588. Also, the inhibition was -2.3% (inactive) in test [1], -4.7% (inactive) in test [3], 4.37% (inactive) in test [7] and -21.8% (inactive) in test [8]. Also, in test [2], the inhibition of aggregation is -7.7% (inactive). For the same molecule, the nuclei count is 113% in test [2] and 102% in test [3]. Moreover, in test [4], the fluorescence slope was -0.515 (inactive). For the same molecule, the NADPH fluorescence slope in test [5] was 2.9e-05 (inactive). The slope in test [6] was 0.00595 (inactive).

As for `CC(=O)Nc1nc(=S)ss1`, the cell count in test [1] turned out to be 568. For the same molecule, the inhibition in test [1] is -7.2% (inactive); in test [3], -28.4% (inactive); in test [7], 10.3% (inactive); in test [8] it was 14.9% (inactive). Further, the inhibition of aggregation in test [2] is 1.3% (inactive). Also, the nuclei count in test [2] is 60.9%; in test [3] it was 120%. The fluorescence slope in test [4] is -0.486 (inactive). For the same molecule, the NADPH fluorescence slope in test [5] was -2.6e-05 (inactive). Besides, the slope in test [6] was 0.00751 (inactive).
